Bioassay records (PubChem)
hcDAF-12 act: H. contortus DAF-12 activation, primary screen; HEK293 hcDAF-12 lit1-tk-luc reporter, luminescence; 0% DMSO, 100% Δ7-dafachronic acid; activation, % at 6.8 µM; 1.4% of 370,000 active;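 active = activation above the mean of all tested compounds plus 3 SD, cut at about 5.5% in these data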;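 note: 100% = response to 3 µM Δ7-dafachronic acid high control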
hgDAF-12 ag: activates the H. glycines DAF-12 receptor ligand-binding domain; 1.8% of 370,000 active; AID 687014; HEK293 GAL4-hgDAF12 UAS-luciferase reporter, agonist luminescence; normalized to butyrate control; activation, % at 6.8 µM;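 active = activation above a cutoff set at the mean of all screened compounds plus 3 SD, cut at about 10% in these data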;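 note: 0% = DMSO wells and 100% = sodium butyrate wells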
DAX1 inh-1: inhibitors of human orphan nuclear receptor DAX1 (NR0B1) | P51843 | 0.99% of 340,000 active | HEK293 Gal4-DAX1 luciferase reporter, luminescence | inhibition, % at 6.75 µM;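 active = inhibition above the mean over all tested compounds plus 3 SD, cut at about 4.2% in these data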;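 note: 0% = DAX1-transfected cells with DMSO and 100% = empty-vector control cells with DMSO; inhibition shows as a rise in luminescence from relieved DAX1 repression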
Target sequence (P51843 207-470 limits assumed): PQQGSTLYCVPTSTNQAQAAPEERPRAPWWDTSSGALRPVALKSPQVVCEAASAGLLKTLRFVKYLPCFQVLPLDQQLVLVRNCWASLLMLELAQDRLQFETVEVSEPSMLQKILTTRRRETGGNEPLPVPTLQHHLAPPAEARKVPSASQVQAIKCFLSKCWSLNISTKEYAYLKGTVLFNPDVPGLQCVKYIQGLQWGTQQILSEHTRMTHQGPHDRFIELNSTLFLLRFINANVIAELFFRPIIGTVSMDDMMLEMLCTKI
DAX1 inh-2: DAX1 (NR0B1) inhibition, primary screen | 1.1% of 370,000 active | inhibition, % at 6.8 µM | AID 652010 | HEK293T StAR-luciferase reporter, SF-1/DAX-1 repression relief;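 active = inhibition above the mean over all tested compounds plus 3 SD, cut at about 3.6% in these data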;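 note: 0% = DAX-1 cells with DMSO and 100% = cells lacking DAX-1 with DMSO; higher inhibition means more luminescence from relief of DAX-1 repression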
ssDAF-12 act: S. stercoralis DAF-12 activation, primary screen; HEK293 ssDAF-12/GRIP1 lit1-tk-luc reporter, luminescence; % of 3 µM dafachronic acid response; activation, % at 6.8 µM; 1% of 370,000 active;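 active = activation above the mean over all tested compounds plus 3 SD, cut at about 0.9% in these data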;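 note: 0% = DMSO-only wells and 100% = 3 µM delta7-dafachronic acid wells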
* marks the source's active call; other numbers are inactive results; · = no result shown. A selection: hits, their analogues and other compounds. The true share with any hit is near 4.1%.

SMILES	hcDAF-12 act	hgDAF-12 ag	DAX1 inh-1	DAX1 inh-2	ssDAF-12 act
Cn1cccc([N+](=O)[O-])c1=O	0	1	-1	1	-1
O=C(Nc1cc(Cl)cc(Cl)c1)N1CCCC1	-2	2	-1	0	-2
Cc1[nH]c2ccccc2c1/C=N/Nc1ccccc1[N+](=O)[O-]	5	4	0	0	0.9*
Clc1ccc(CONc2ncnc3nonc23)c(Cl)c1	1	11*	2	2	-1
COc1ccc(CC(=O)NCC2CCCN(Cc3ccc(OC)cc3F)C2)cc1 (stereo unspecified)	-1	-2	0	0	-1
COc1ccc(NC(=O)C/C(C)=N/NC(=O)c2cccs2)c([N+](=O)[O-])c1	5	11*	3	2	0
COc1cccc(C2=NNC(=NCc3ccccc3)SC2)c1	1	13*	0	2	-1
Nc1[nH]nc2nc3ccccc3cc12	3	3	1	1	-1
COc1cccc(NC(=O)c2ccc(OC(F)(F)F)cc2)c1	3	11*	2	1	0
COc1ccc(Nc2c3ccccc3nc3ccccc23)cc1	-4	-6	-4	-2	-2
Cc1ccc(NC(=O)NNC(=O)c2cccs2)cc1	5.8*	7	0	1	-1
O=C(N/N=C/c1cc2c(cc1Br)OCO2)c1ccccn1	3	6	·	2	0
c1ccc2oc(SCc3cn4ccccc4n3)nc2c1	5.9*	10	2	3.7*	-1
Cc1ccc(NC(=O)N2CCN(Cc3ccc4c(c3)OCO4)CC2)cc1	0	-2	-1	1	-1
CCCOC(=O)Nc1cc(OC)ccc1[N+](=O)[O-]	2	5	4.7*	0	0
O=C(COc1ccccc1)Nc1nc2cc3c(cc2s1)OCO3	6.1*	5	0	3	0
Cc1ccc(OCCN2CCC2(C)C(=O)Nc2ccc3c(c2)OCCO3)cc1 (stereo unspecified)	-2	-1	·	-4	-2
O=c1c(-c2ccccc2)nc2ccccc2n1C(c1ccccn1)c1nc2ccccc2[nH]1 (stereo unspecified)	-1	0	·	2	-1
COCCSc1nnc(-c2cccnc2)n1Cc1ccccc1	0	2	·	0	-1
OC(c1ccc(F)cc1)c1ncc(-c2ccc3ccccc3c2)[nH]1 (stereo unspecified)	3	11*	·	1	-1
NC1=NC(=O)C(=Cc2ccccc2)S1	0	3	0	0	-1
CC(C)c1ccc(NC(=O)NN2CCOCC2)cc1	3	13*	5.0*	4.3*	1.5*
CCCN1C(=S)c2ccccc2C1c1ccccc1 (stereo unspecified)	4	-1	4.7*	0	1.3*
Cc1ccc(O)c(N=Cc2cccs2)c1	5.8*	9	-1	1	0
N/C(=N\N=C\c1cccc([N+](=O)[O-])c1)c1nonc1N	2	7	·	1	-1
SMILES	hcDAF-12 act	hgDAF-12 ag	DAX1 inh-1	DAX1 inh-2	ssDAF-12 act
CCOc1ccc2nc(N3C(=O)/C(=C/c4ccccc4)NC3=S)sc2c1	3	10	5.1*	2	0
CCC[C@H]1[C@@H](OC(=O)NCc2cccc(Cl)c2)CC[C@@]23CCCN2C(=O)CCC[C@@H]13	-4	2	·	·	-2
Cc1ccc(OCCCCCCN2CCNCC2)c(Br)c1	5.9*	4	4.7*	0	-1
NC(=S)N=Nc1c(O)n(CC(=O)Nc2ccccc2)c2ccccc12	-2	-1	-1	0	-1
N=c1oc2ccc(Cl)cc2cc1C(=O)NC1CCCCCC1	4	0	1	0	0
O=C(CCc1nnc(-c2ccc3c(c2)OCO3)o1)N1CCC(c2ccc(F)cc2)C1 (stereo unspecified)	1	8	5.0*	1	1
COc1ccccc1/C=C\C(=O)NCC(=O)N/N=C(\C)Cc1ccccc1	-1	-2	0	0	-2
CCCc1ccc(C(=O)O/N=C(\N)c2ccccn2)cc1	-6	-12	-9	-1	-3
COc1ccc2nc(SCC(=O)NC3CCCC3)c(C)cc2c1	-2	1	1	-1	-1
